In PubChem BioAssay (NCATS):
Records with an inconclusive call do not appear. A number with no mark means an inactive call. The source made the active and inactive calls. Calls follow the shape of the full dose curve. Starred links: 1 amine or outer side, 2 acyl side, 3 side chain; linkers in the order of their positions; H or OH if unused. Non-standard residues stand in square brackets, D forms with d. Residues, ends and D or L forms follow the SMILES beside them. X1 = CCCCCCCCCC(=O)[C@H](C(=O)[*:2])[C@@H]1CNC(=O)[C@@H](N[*:1])CS1

Test: qHTS for inhibitors of Rabies Virus screened against the NCATS CANVASS Library (AID 1347402); also: 0% is about no effect
Conditions: Rabies virus infection cell assay; series mostly up to 45.9 µM; activity change, negative = inhibition: at the top concentration

Compound | activity change, negative = inhibition | outcome
CCCc1c2c([nH]c(=O)c1C)C(=O)c1[nH]c(=O)c(C)c(CCC)c1C2=O | -31.7% | –
C=C[C@]1(C)CC[C@@H]([C@H](C)C(=O)CC=C(C)C)O1 | 3.96% | –
C=C1[C@H]2CC[C@@]3(C=CC(=O)[C@@](C)(CCC(=O)Nc4c(O)ccc(C(=O)O)c4O)C3C2)[C@H]1O (stereo not given in full) | -7.81% | –
C/C(=C\[C@@H](C)CC/C=C/CC/C=C/C(=O)O)[C@@H](O)[C@H](C)C(=O)CCCC1CC(=O)NC(=O)C1 | -3.87% | –
CN1C(=O)C2C(N=CN2C)N(C)C1=O (stereo not given) | -27.5% | –
COC1C(O)C(OC(N)=O)C(Oc2ccc3c(O)c(NC(=O)c4ccc(O)c(CC=C(C)C)c4)c(=O)oc3c2C)OC1(C)C (stereo not given) | 5.89% | –
C[C@@H](CCC[C@]1(C)C(=O)C=C[C@]23C[C@H]4C[C@H](O[C@@]4(C)C2)C31)C(=O)N[C@@H](CO)C(=O)O (stereo not given in full) | 15.6% | –
C=C1CC[C@@H](O[C@H]2C[C@@](O)([C@H](C)NC(=O)c3[nH]c(C)c(Cl)c3Cl)[C@H](O)[C@@H](C)O2)[C@@H]2C=C[C@H](C)C(/C(O)=C3/C(=O)[C@H](C(C)C)N([C@@H]4O[C@H](C)[C@H](OC(N)=O)[C@H](OC(C)=O)[C@@H]4OC)C3=O)[C@@H]12 (stereo not given in full) | -1.08% | –
CC(C)(Br)[C@@H](Cl)C[C@H](Br)[C@](C)(Cl)/C=C/Br | -28.5% | –
COC12OC1(C13OC1(OC)C(=O)c1cc4cc(C)oc(=O)c4c(O)c1C3O)C(O)c1c(cc3cc(C)oc(=O)c3c1O)C2=O (stereo not given) | -32.7% | –
O=C(O)[C@@]12CO[C@@]3(O)C4CCN(CC[C@H]31)[C@H]4c1c2[nH]c2ccccc12 | -8.87% | –
C=C1C[C@]23C=CC(=O)[C@@](C)(CCCC(C)C(=O)N[C@@H](CO)C(=O)O)[C@@H]2C[C@@H]1CC3 (stereo not given in full) | 0.299% | –
C=C(C)CC[C@H](Cc1c(O)cc(O)c2c1O[C@H](c1ccc(O)cc1O)CC2=O)C(=C)C | -32.2% | –
O=Cc1ccc2n1C[C@@]1(C[C@H](O)[C@@H](CO)O1)OC2 | 4.33% | –
C[C@]12CC[C@]3(C1)[C@H](CC2=O)CC(OC(=O)c1ccccc1)[C@H]1[C@@](CO)(C(=O)O)CCC[C@@]13C (stereo not given in full) | -3.93% | –
C/C(=C\CC/C(C)=C/CC[C@]1(C)CCc2cc(O)cc(C)c2O1)CC/C=C(\C)C(=O)O | -24.6% | –
C/C(=C\[C@@H](C)CC/C=C/CC/C=C/C(=O)O)[C@H](O)[C@H](C)C(=O)CCCC1CC(=O)NC(=O)C1 | 5.03% | –
CCC1=C2CCCN3C(=O)O[C@H]([C@H]1OC(C)=O)[C@H]23 | -13.8% | –
CC(C)=CCC[C@]1(C)[C@H]2CC(=O)[C@@]3(CO3)[C@@H]1C2 | -12.5% | –
C/C=C(/CO)C(=O)O[C@@H]1[C@H](O)[C@@H](C(=O)OC)O[C@@H]2C[C@H]3OC(n4cnc5c(N)ncnc54)[C@H](OC)[C@H]3O[C@@]12O (stereo not given in full) | 26% | –

Compound | activity change, negative = inhibition | outcome
COc1ccc([C@@H]2c3cc(OC)c(OC)cc3C(=O)C(C)C2C)cc1OC (stereo not given in full) | -15.8% | –
C=C(C)[C@@H]1CC[C@]2(C)CC[C@]3(C)[C@H](CC[C@@H]4[C@@]5(C)CC[C@H](O)C(C)(C)[C@@H]5CC[C@]43C)[C@@H]12 | – | inactive
O=C1CC(c2ccc(O)cc2)Oc2ccccc21 (stereo not given) | -28.2% | –
CC(=O)O[C@H]1C[C@@]2(C)[C@@H](CC[C@H]3[C@@]4(C)C=CC(=O)[C@@H](C)[C@@H]4[C@H](OC(C)=O)C(=O)[C@@]32C)/C1=C(\CCC=C(C)C)C(=O)O | -0.717% | –
Cc1occ2c1C(=O)c1c(cc(O)c(O)c1O)C2=O | -33.2% | –
C[C@H](CCC(O)C(C)(O)CO)[C@@]1(O)CC[C@@]2(C)C3=C(CC[C@@]21C)[C@@]1(C)CCC(OC(=O)CCC(=O)O)C(C)(C)[C@@H]1CC3 (stereo not given in full) | -25.6% | –
C=C[C@@]1(C)CC[C@@H]([C@H](C)C(=O)/C=C/C(C)C)O1 | 0.952% | –
COc1cc2c(c(O)c1O)C(=O)c1c(coc1C)C2=O | -13.2% | –
CCCCCCCCCC(=O)[C@@H]1C(=O)N[C@@H](CC(C)C)C(=O)N[C@H](C)C(=O)N2CCC[C@H]2C(=O)N[C@@H](C(C)C)C(=O)N[C@H]2CS[C@H]1CNC2=O (cyclo(L[dA]PV[X1])) | -9.71% | –
CC(=O)NC[C@@H]1O[C@H](CC/C=C(C)/C(C)=C/C=O)[C@H](C)C[C@H]1O | 5.68% | –
O=c1cc(-c2ccc(O)cc2)oc2c([C@@H]3OC(CO)[C@H](O)[C@@H](O)[C@H]3O)c(O)cc(O)c12 (stereo not given in full) | 9.44% | –
[C-]#[N+][C@@]12C(=O)[C@@H]3[C@@H](O[C@@]4(C(=O)N(C)c5cccc1c54)C3(C)C)C(=O)[C@@]2(C)C=C | 42.5% | –
Cc1cc(O)cc2oc(C[C@H](C)O)cc(=O)c12 | -15.3% | –
CC(C)=CCCC(C)(O)[C@H]1CC=C(C)C(O)C1 (stereo not given in full) | 0.373% | –
COc1ccc([C@@H]2c3cc(OC)c(OC)cc3C(=O)[C@H](C)C2C)cc1OC (stereo not given in full) | -3.53% [at 9.14 µM] | –
C=CC(C)(C)C(=O)[C@@H](C)[C@@H]1CC[C@@](C)(C=C)O1 | 11.4% | –
CC(C)=CCC[C@]12c3cc4c(cc3CC[C@@]1(C)[C@H](C)CC[C@@H]2O)[nH]c1ccccc14 | -2.51% | –
CCCCCCC[C@@H](C/C=C/CCC(=O)NCCc1c[nH]c2ccccc12)OC | -30.3% | –
COc1ccc2oc3c(OC)c(OC)c(OC)c(OC)c3c(=O)c2c1 | -7.41% [at 9.14 µM] | –
CC(C)=CCC/C(C)=C/Cc1cc([C@@H]2CC(=O)c3c(cc(O)c(CC=C(C)C)c3O)O2)ccc1O | -22.1% | –
